Source: PubChem BioAssay (NCATS)
Results filed as inconclusive are left out. Calls of active or inactive are those of the source. Unless noted, calls follow the shape of the dose curve; as a rule, active = well fitted curve in the direction sought with a large enough effect; inconclusive = small, poorly fitted or top-dose-only effect, or another doubt; inactive = no such curve, though single readings can be large; an effect the other way counts as inactive or inconclusive.

Legend:
[1] = molecular target: Ubiquitin carboxyl-terminal hydrolase 1 (Homo sapiens) (UniProt O94782); assay: Inhibitors of USP1/UAF1: Pilot qHTS (AID 504865);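 also: rhodamine fluorescence freed from ubiquitin-rhodamine substrate followed over time; top concentration of the series differs between compounds; % is scaled to controls: 0 for no effect and ±100 for the full control effect; nearly all actives have a fitted effect of over 35% in size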
Ubiquitin carboxyl-terminal hydrolase 1 (Homo sapiens), sequence (O94782 whole entry, looked up): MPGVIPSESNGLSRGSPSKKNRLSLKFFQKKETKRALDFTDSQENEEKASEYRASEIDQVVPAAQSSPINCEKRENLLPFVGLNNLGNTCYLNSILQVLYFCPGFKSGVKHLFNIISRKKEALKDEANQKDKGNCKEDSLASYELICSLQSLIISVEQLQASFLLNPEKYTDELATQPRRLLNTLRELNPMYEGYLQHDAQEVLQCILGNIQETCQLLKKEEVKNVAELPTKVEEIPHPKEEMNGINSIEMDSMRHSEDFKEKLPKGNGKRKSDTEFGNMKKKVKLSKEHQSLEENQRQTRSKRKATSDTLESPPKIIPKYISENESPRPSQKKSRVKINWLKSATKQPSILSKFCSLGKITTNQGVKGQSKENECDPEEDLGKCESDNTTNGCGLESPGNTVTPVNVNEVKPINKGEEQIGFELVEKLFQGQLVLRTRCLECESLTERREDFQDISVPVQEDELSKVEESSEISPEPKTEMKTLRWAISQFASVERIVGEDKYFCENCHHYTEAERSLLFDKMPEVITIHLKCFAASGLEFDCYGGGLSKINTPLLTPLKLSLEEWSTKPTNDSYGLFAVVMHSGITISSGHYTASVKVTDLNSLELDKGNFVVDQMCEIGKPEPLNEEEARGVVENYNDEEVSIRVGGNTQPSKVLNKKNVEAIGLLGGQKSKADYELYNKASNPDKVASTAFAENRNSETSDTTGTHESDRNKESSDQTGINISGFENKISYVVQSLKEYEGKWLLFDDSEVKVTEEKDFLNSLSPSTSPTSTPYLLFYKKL
In short: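 1nM USP1/UAF1 + cpd, 15 min RT; start w/ Ub-Rho 150nM final; kinetic FL 480/540 nm, 6 reads q60 s. Buffer 50mM HEPES pH 7.8, 0.5mM EDTA, 1mM TCEP, 0.01% Tween-20, 0.1 mg/ml BSA.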

[2] = molecular target: Luciferin 4-monooxygenase (Photinus pyralis) (UniProt P08659); assay: Biochemical firefly luciferase enzyme assay for NPC (AID 624030);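 also: purified P. pyralis luciferase at 10 nM with luciferin and ATP substrate; 0% = DMSO and -100% = full luciferase inhibition by PTC124 control; nearly all actives have a fitted effect of over 70% in size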
Luciferin 4-monooxygenase (Photinus pyralis), sequence (P08659 whole entry, looked up): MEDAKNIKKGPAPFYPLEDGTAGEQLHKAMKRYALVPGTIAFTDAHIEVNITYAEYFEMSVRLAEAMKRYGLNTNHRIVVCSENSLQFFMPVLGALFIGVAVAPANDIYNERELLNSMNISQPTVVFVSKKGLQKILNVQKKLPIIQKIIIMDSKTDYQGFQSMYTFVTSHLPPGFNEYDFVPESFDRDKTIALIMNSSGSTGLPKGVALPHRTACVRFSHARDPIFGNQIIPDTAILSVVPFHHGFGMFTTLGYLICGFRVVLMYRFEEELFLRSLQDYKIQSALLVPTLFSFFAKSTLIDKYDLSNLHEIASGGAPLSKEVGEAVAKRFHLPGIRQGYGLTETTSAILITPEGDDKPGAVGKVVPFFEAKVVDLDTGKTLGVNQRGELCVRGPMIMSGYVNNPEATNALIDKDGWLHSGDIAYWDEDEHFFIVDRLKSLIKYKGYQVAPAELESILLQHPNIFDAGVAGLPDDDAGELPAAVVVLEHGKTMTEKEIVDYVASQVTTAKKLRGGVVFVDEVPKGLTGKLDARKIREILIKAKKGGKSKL
In short: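 Counter-screen for direct inhibition of the luciferase enzyme by approved-drug library compounds, run at 10 nM enzyme in 50 mM Tris acetate (final). Luminescence was read within 5 min of enzyme-buffer addition and normalized to PTC124 versus DMSO (0%).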

[3] = S16 Schwann cell viability assay (CellTiter-Glo assay) (AID 624031); also: nearly all actives have a fitted effect of over 70% in size; also: potency is read from the fitted curve at half-maximal effect
In short: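 Luminescent ATP read-out (CellTiter-Glo) after 24 h compound exposure of native S16 rat Schwann cells at 37 °C. Signals were normalized between cell-free wells and DMSO-treated cells, set as 0% activity.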

[4] = S16 Schwann cell PMP22 intronic element beta-lactamase assay (AID 624044; calls by dose curve; also: nearly all actives have a fitted effect of over 15% in size; also: potency is read from the fitted curve at half-maximal effect;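 as to ratio activity, negative = inhibition: 0% = DMSO and -100% = potassium clavulanate positive control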); conditions: S16 rat Schwann cells, PMP22 element beta-lactamase FRET, 24 h; ratio activity, negative = inhibition: at 38.3 µM (top of the series)
In short: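 Beta-lactamase reporter under a PMP22 intronic regulatory element in stable S16 rat Schwann cells; 24 h compound exposure. 460 nm blue signal normalized between DMSO (0%) and potassium clavulanate, with 535 nm FRET tracking viability; curves classed by r2 and response.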

[5] = qHTS profiling for inhibitors of Plasmodium falciparum proliferation (AID 504749); also: potency is read from the fitted curve at half-maximal effect;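 as to activity, negative = inhibition: 0% = DMSO vehicle and full inhibition = artemisinin control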; as to all read-outs here: nearly all actives have a fitted effect of over 60% in size; conditions: P. falciparum in erythrocytes, SYBR Green DNA, 72 h; for activity, negative = inhibition: at 28.7 µM (top of the series)
In short: (§1)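 Fluorescence of SYBR Green-bound parasite DNA, read at 485/535 nm, served as the growth measure. Infected erythrocytes were cultured with compound 72 h; artemisinin (0.29 uM) and DMSO wells defined the normalization range.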

C2A = assay: as above; conditions: P. falciparum in erythrocytes, SYBR Green DNA, 72 h; series mostly up to 28.7 µM
In short: as §1

CP192 = assay: as above; conditions: P. falciparum in erythrocytes, SYBR Green DNA, 72 h; series mostly up to 28.7 µM
In short: as §1

CP201 = assay: as above; conditions: P. falciparum in erythrocytes, SYBR Green DNA, 72 h; series mostly up to 28.7 µM
In short: as §1

CP215 = assay: as above; conditions: P. falciparum in erythrocytes, SYBR Green DNA, 72 h; series mostly up to 28.7 µM
In short: as §1

CP237 = assay: as above; conditions: P. falciparum in erythrocytes, SYBR Green DNA, 72 h; series mostly up to 28.7 µM
In short: as §1

CP238 = assay: as above; conditions: P. falciparum in erythrocytes, SYBR Green DNA, 72 h; series mostly up to 28.7 µM
In short: as §1

CP268 = assay: as above; conditions: P. falciparum in erythrocytes, SYBR Green DNA, 72 h; series mostly up to 28.7 µM
In short: as §1

CP269 = assay: as above; conditions: P. falciparum in erythrocytes, SYBR Green DNA, 72 h; series mostly up to 28.7 µM
In short: as §1

CP325 = assay: as above; conditions: P. falciparum in erythrocytes, SYBR Green DNA, 72 h; series mostly up to 28.7 µM
In short: as §1

ECU = assay: as above; conditions: P. falciparum in erythrocytes, SYBR Green DNA, 72 h; series mostly up to 28.7 µM
In short: as §1

FAB9 = assay: as above; conditions: P. falciparum in erythrocytes, SYBR Green DNA, 72 h; series mostly up to 28.7 µM
In short: as §1

JCK = assay: as above; conditions: P. falciparum in erythrocytes, SYBR Green DNA, 72 h; series mostly up to 28.7 µM
In short: as §1

PC15 = assay: as above; conditions: P. falciparum in erythrocytes, SYBR Green DNA, 72 h; series mostly up to 28.7 µM
In short: as §1

PC49 = assay: as above; conditions: P. falciparum in erythrocytes, SYBR Green DNA, 72 h; series mostly up to 28.7 µM
In short: as §1

COC(=O)C1C(OC(=O)c2ccccc2)CC2CCC1N2C (stereo not drawn)
inactive: Potency [1] | Potency [2] | Potency [3] | Potency [4] | activity, negative = inhibition ([5]; parasite line A) 9.75% | activity, negative = inhibition ([5]; parasite line B) -3.4% | Potency (C2A) | Potency (CP192) | Potency (CP201) | Potency (CP215) | Potency (CP237) | Potency (CP238) | Potency (CP268) | Potency (CP269) | Potency (CP325) | Potency (ECU) | Potency (FAB9) | Potency (JCK) | Potency (PC15) | Potency (PC49)

C#CCN1CC(=O)N(COC(=O)[C@@H]2[C@@H](C=C(C)C)C2(C)C)C1=O
inactive: Potency [2] | Potency [3] | Potency [4] | activity, negative = inhibition ([5]; parasite line A) 4.89% | activity, negative = inhibition ([5]; parasite line B) 10.9% | Potency (C2A) | Potency (CP192) | Potency (CP201) | Potency (CP237) | Potency (CP238) | Potency (CP268) | Potency (CP269) | Potency (CP325) | Potency (ECU) | Potency (FAB9) | Potency (JCK) | Potency (PC15) | Potency (PC49)

CC(Cc1ccccc1)N(C)C (stereo not drawn)
inactive: Potency [1] | Potency [2] | Potency [3] | Potency [4] | activity, negative = inhibition ([5]; parasite line A) 9.11% | activity, negative = inhibition ([5]; parasite line B) 11.3% | Potency (C2A) | Potency (CP192) | Potency (CP201) | Potency (CP215) | Potency (CP237) | Potency (CP238) | Potency (CP269) | Potency (CP325) | Potency (ECU) | Potency (FAB9) | Potency (JCK) | Potency (PC15) | Potency (PC49)

COC(C(=O)C(O)C(C)O)C1Cc2cc3cc(OC4CC(OC5CC(O)C(OC)C(C)O5)C(OC(C)=O)C(C)O4)c(C)c(O)c3c(O)c2C(=O)C1OC1CC(OC2CC(OC3CC(C)(O)C(OC(C)=O)C(C)O3)C(O)C(C)O2)C(O)C(C)O1 (stereo not drawn)
active: Potency [4] 79.4 nM | Potency ([5]; parasite line A) 708 nM | Potency ([5]; parasite line B) 1410 nM | Potency (C2A) 1780 nM | Potency (CP192) 4260 nM | Potency (CP201) 15100 nM | Potency (CP215) 4260 nM | Potency (CP237) 89.1 nM | Potency (CP238) 1260 nM | Potency (CP268) 1900 nM | Potency (CP269) 1900 nM | Potency (CP325) 3380 nM | Potency (ECU) 1000 nM | Potency (FAB9) 2000 nM | Potency (JCK) 3980 nM | Potency (PC15) 2240 nM | Potency (PC49) 2820 nM
inactive: Potency [2] | Potency [3]

C[C@]12CC[C@H]3[C@@H](CC[C@@]45O[C@@H]4C(=O)C(C#N)C[C@]35C)[C@@H]1CC[C@@H]2O (stereo partly drawn)
inactive: Potency [1] | Potency [2] | Potency [3] | Potency [4] | Potency (CP192) | Potency (CP201) | Potency (CP215) | Potency (CP237) | Potency (CP238) | Potency (CP268) | Potency (CP269) | Potency (CP325) | Potency (FAB9) | Potency (JCK) | Potency (PC15) | Potency (PC49)

C[C@@H](N)[C@@H](O)c1ccc(O)c(O)c1
inactive: Potency [1] | Potency [2] | Potency [4] | activity, negative = inhibition ([5]; parasite line A) -5.35% | activity, negative = inhibition ([5]; parasite line B) 7.25% | Potency (C2A) | Potency (CP192) | Potency (CP201) | Potency (CP215) | Potency (CP237) | Potency (CP238) | Potency (CP268) | Potency (CP269) | Potency (CP325) | Potency (ECU) | Potency (FAB9) | Potency (JCK) | Potency (PC15) | Potency (PC49)
active: Potency [3] 28700 nM

CC12CCC3C4CCC(=O)C(O)=C4CCC3C1CCC2OC(=O)CCC1CCCC1 (stereo not drawn)
inactive: Potency [1] | Potency [2] | Potency [3] | Potency [4] | activity, negative = inhibition ([5]; parasite line A) -6.44% | activity, negative = inhibition ([5]; parasite line B) -4.5% | Potency (C2A) | Potency (CP192) | Potency (CP201) | Potency (CP215) | Potency (CP237) | Potency (CP238) | Potency (CP268) | Potency (CP269) | Potency (CP325) | Potency (ECU) | Potency (FAB9) | Potency (JCK) | Potency (PC15) | Potency (PC49)

COc1ccc2c(c1)CCC1[C@@H]2CCC2(C)[C@@H](NCCCCCCN3C(=O)C=CC3=O)CC[C@@H]12 (stereo partly drawn)
inactive: Potency [1]
